Hits are enriched below; roughly 2.6% of the tested compounds scored in any of these assays.
TSHR ag: activates the human thyroid stimulating hormone receptor; 0.48% of 73,000 active; HEK293-CNG-TSHR cells (CNG channel as cAMP sensor), membrane potential dye, cAMP; Potency, µM (highest dose often 57.1 µM), inactives show top-dose activation, most hits filed as activators; active means well fitted activation curve with a large enough effect in the main read-out, with a control signal flat, not every such curve was filed as active; inconclusive means small, poorly fitted or top-dose-only effect, or a change in a side signal; inactive means no such curve, though single readings can be large or run the other way; % of control where 0% means no effect;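 further: the control signal comes from parental cells without the receptor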
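HEK 293 cells stably expressing TSHR and a modified CNG channel, with CNG-only parental cells as counterscreen, were preloaded 60 min at room temperature with membrane potential dye containing 100 uM RO 20-1724. Compound exposure was 30 min, and depolarization was read as fluorescence at 590 nm.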
HEK293 cAMP cs: counter-screen for TSHR agonists: cAMP increase in parental HEK293; Potency, µM (top dose mostly 57.1 µM), for the others: at the top dose activation, actives largely listed as activators; parental HEK293 CNG cAMP sensor, membrane potential fluorescence; 2.5% of 73,000 active; further: % of control where 0% means no effect; nearly all actives have a fitted effect of over 55% in size
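Parental HEK 293 cells stably expressing a modified CNG channel (no TSHR) report cAMP rise as membrane depolarization. Membrane potential dye with 100 uM RO 20-1724 was loaded for 60 min at room temperature, then compound added for 30 min; fluorescence read at 590 nm.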
Caspase-7 inhib: allosteric or competitive inhibitors of human caspase-7; Potency, µM (top dose mostly 57.5 µM), inactives show top-dose activity change, negative = inhibition, actives largely listed as inhibitors; 0.02% of 75,000 active; recombinant caspase-7, Ac-DEVD-AFC fluorescence rate; P55210; active means well fitted inhibition curve with a large enough effect in the main read-out, with a control signal flat, not every such curve was filed as active; inconclusive means small, poorly fitted or top-dose-only effect, or a change in a side signal; further: % of control where 0% means no effect
Target sequence (P55210 24-198 limits assumed): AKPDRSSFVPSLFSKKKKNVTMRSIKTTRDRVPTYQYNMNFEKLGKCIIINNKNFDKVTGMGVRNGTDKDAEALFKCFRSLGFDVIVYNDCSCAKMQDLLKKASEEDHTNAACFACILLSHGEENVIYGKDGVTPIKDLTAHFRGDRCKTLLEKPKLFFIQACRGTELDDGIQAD
Target sequence (P55210 207-303 limits assumed): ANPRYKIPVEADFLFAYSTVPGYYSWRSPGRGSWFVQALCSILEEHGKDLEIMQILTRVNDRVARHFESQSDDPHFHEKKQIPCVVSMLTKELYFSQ
Caspase-1 inhib: caspase-1 (human) inhibition, allosteric or competitive | Potency, µM (doses to about 57.5 µM), for the others: at the top dose activity change, negative = inhibition, hits mostly inhibitors | AID 900 | Caspase-1 enzyme, Ac-WEHD-AFC fluorogenic rate | 0.03% of 75,000 active;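 further: plate controls were vehicle for no effect and no substrate for full effect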
Target sequence (P29466 120-297 limits assumed): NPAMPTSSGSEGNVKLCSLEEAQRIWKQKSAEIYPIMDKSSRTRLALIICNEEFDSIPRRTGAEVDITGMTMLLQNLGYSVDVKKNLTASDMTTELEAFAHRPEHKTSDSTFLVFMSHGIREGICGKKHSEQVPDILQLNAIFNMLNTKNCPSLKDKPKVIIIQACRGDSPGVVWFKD
Target sequence (P29466 317-404 limits assumed): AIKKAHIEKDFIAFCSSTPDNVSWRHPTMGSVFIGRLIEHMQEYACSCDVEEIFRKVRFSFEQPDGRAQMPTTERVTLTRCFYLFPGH
The depositor's hits bear a star; ? = inconclusive; / = not tested or not shown; [ ] = dose if it differs, or a comment. Unless noted, the call rests on the fitted dose curve; in most records, active means well fitted curve in the direction sought with a large enough effect; inconclusive means small, poorly fitted or top-dose-only effect, or another doubt; inactive means no such curve, though single readings can be large; an effect the other way counts as inactive or inconclusive. Potency means the concentration at half of the fitted maximal effect.

SMILES	TSHR ag	HEK293 cAMP cs	Caspase-7 inhib	Caspase-1 inhib
COC(=O)Cn1nc(-c2ccccc2)c2ccccc21	6.2%	17.5%	-3.2%	0.7%
CCOC(=O)c1[nH]c2c(c1C)C(=O)CC(c1ccco1)C2 (stereo not given)	?	31.6µM*	-12.0%	-1.3%
COc1ccccc1C(=O)N1CCN(c2nc3cc(C)c(C)cc3cc2C#N)CC1	?	12.6µM*	?	/
c1cncc(C2Nc3ccccc3-c3nc4ccccc4n32)c1 (stereo not given)	27.5%	3.8%	-17.1%	?
Cc1nc2c(C(=O)N3CCCCC3)cnn2c(C)c1Cc1ccccc1F	?	?	-2.3%	2.1%
Cc1cccc(NC(=O)c2cc(-c3ccco3)nc3ccccc23)n1	?	25.1µM*	-7.2%	-10.3%
O=C1Cn2c(nc3ccccc32)N1c1ccccc1F	0.1%	10.2%	-0.6%	-2.3%
c1cncc(-c2nc(N3CCCCCC3)c3ccccc3n2)c1	?	25.1µM*	-6.9%	-9.0%
COc1ccc(-c2[nH]ncc2-c2ccc3c(c2)OCCO3)c(O)c1	9.9%	15.4%	0.4%	0.2%
CCOC(=O)C1CCN(c2ncnc3c2oc2ccc(Cl)cc23)CC1	?	25.1µM*	-2.5%	1.4%
Cc1ccc(C)c(Cn2nnc3c(=O)[nH]c(C4CCCN(C(=O)C5CCCCC5)C4)nc32)c1 (stereo not given)	?	20µM*	-9.3%	-2.4%
CC(=O)N(CCP(=O)(c1ccccc1)c1ccccc1)Cc1ccco1	?	31.6µM*	0.9%	-2.5%
COC(=O)C1=C(N)OC2=C(C(=O)CC(C)(C)C2)C1c1cccs1 (stereo not given)	?	3.16µM*	3.6%	-0.9%
CCOC(=O)c1cccc(NC(=O)CSc2nnc(COc3ccccc3)n2CC)c1	11.4%	23.8%	-3.2%	-2.7%
COC(=O)C/C=C\[C@@H](C)[C@@H](/C=N\O[C@@H](C)CN1CCCc2nc(C)c(C)cc21)NS(=O)(=O)c1ccc(C)cc1	0.2%[11.4 µM]	13.7%[11.4 µM]	-8.8%[11.5 µM]	-11.8%[11.5 µM]
CCOC(=O)c1ccc(Oc2nc(SC)nc(N(C)C)n2)cc1	?	3.16µM*	-4.0%	-2.8%
COCCOC(=O)c1[nH]c2c(c1C)C(=O)CC(c1ccco1)C2 (stereo not given)	-7.0%	2.2%	-20.2%	-7.6%
O=C(O)Cc1nn(Cc2ccc(Br)cc2F)c(=O)c2ccccc12	15.9%	17.6%	-1.7%	2.9%
CCOC(=O)c1c(C)oc2ccc(NS(=O)(=O)c3ccc4c5c(cccc35)C(=O)N4)cc12	25.1µM*	10.0%	-16.9%	-16.1%
COCCn1c(-c2ccc(Cl)cc2)cnc1SCC(=O)NCc1cccs1	?	10µM*	-5.3%	-2.7%
O=C(O)c1ccc(C(=O)O)c(C(=O)O)c1.[NH-][C@@H]1CCCC[C@@H]1[NH-].[Pt]	-1.6%[11.4 µM]	2.3%[11.4 µM]	3.8%[11.5 µM]	0.4%[11.5 µM]
Cc1ccc(C(=O)CSc2nc(C)cc(SCc3nnc(-c4ccccc4)o3)n2)cc1	?	7.94µM*	1.9%	0.2%
Cc1ccc(C(c2nnnn2C(C)(C)C)N2CCN(C3CCCC3)CC2)cc1 (stereo not given)	?	?	0.4%	-1.6%
COc1cc(S(=O)(=O)N2CCCCCC2)c(OC)cc1Br	?	15.8µM*	-0.2%	-3.1%
CCCN(Cc1cc2cc(C)ccc2[nH]c1=O)S(C)(=O)=O	5.01µM*	10.2%	-2.0%	-1.4%
SMILES	TSHR ag	HEK293 cAMP cs	Caspase-7 inhib	Caspase-1 inhib
COc1cc(CO)cc(Br)c1OCC(=O)O	25.1µM*	13.4%	-3.1%	-1.4%
c1ccc(Nc2ncncc2-c2ccc3c(c2)OCO3)cc1	?	?	-4.9%	-4.3%
COC(=O)c1ccc(Oc2cc(C)nc(-n3nc(C)cc3C)n2)cc1	?	15.8µM*	-0.9%	-1.6%
COC1C(O)COC1/C=C/c1ccccc1 (stereo not given)	0.0%[11.4 µM]	1.4%[11.4 µM]	-2.3%[11.5 µM]	-0.7%[11.5 µM]
Cc1cccc(OCc2nnc(SCC(=O)c3ccccc3)o2)c1	?	3.98µM*	0.4%	-3.2%
CCCn1c(=O)c2ccccc2n2c(SCN3C(=O)c4ccccc4C3=O)nnc12	2.3%	15.2%	-0.5%	0.6%
Nc1ccc(N(S(=O)(=O)c2ccccc2)S(=O)(=O)c2ccccc2)c(Cl)c1	-2.1%[11.4 µM]	-3.6%[11.4 µM]	-4.4%[11.5 µM]	1.6%[11.5 µM]
Cc1noc(C)c1CSc1nnc(-c2ccccc2F)n1CCc1ccccc1	?	10µM*	-1.6%	-0.7%
O=C(Nc1cccc(Cl)c1N1CCCC1)c1ccc(Br)o1	?	25.1µM*	2.3%	-1.3%
N#CCCCSc1nnc(-c2ccc(Cl)cc2)n1-c1ccccc1	?	25.1µM*	-0.1%	-4.2%
CN(C)S(=O)(=O)c1ccc(S(=O)(=O)N(Cc2ccco2)Cc2ccccc2Cl)cc1	?	12.6µM*	0.5%	-2.8%
CC(C)CC(c1nnnn1C(C)(C)C)N1CCN(C2CCCC2)CC1 (stereo not given)	?	12.6µM*	-0.1%	-0.9%
COc1ccc(CNc2oc(COc3ccccc3)nc2C#N)cc1	/	6.1%	-7.0%	-1.9%
CCN1c2ccccc2-c2nc3ccccc3n2C1c1cccnc1 (stereo not given)	?	31.6µM*	?	/
Cc1cccc(-n2nnnc2SCn2nnc3ccccc3c2=O)c1	?	25.1µM*	6.0%	0.5%
Cc1cccc(CNc2ncnc3ccc(-c4ccccc4C#N)cc23)c1	?	25.1µM*	-2.3%	-4.1%
CCOc1ccccc1NC(=O)c1cccc(NC(=O)c2ccco2)c1	/	29.7%	2.2%	-0.7%
COC(=O)c1ccc(CSc2nc(C)nc3c2c(=O)n(C)c(=O)n3C)o1	?	25.1µM*	2.3%	-1.1%
COC(=O)C(O)C1C(C)(C)C(OC(C)=O)C2CC3=C4CC(=O)OC(c5ccoc5)[C@]4(C)CCC3[C@@]1(C)C2=O (stereo not given in full)	/	/	0.0%	1.4%
CCOC(=O)c1oc2ccc(Br)cc2c1CSc1nnc(C)s1	?	31.6µM*	-1.0%	-4.3%
COc1ccc2[nH]c(=O)c(CN(Cc3cccs3)Cc3nnnn3C(C)(C)C)cc2c1	?	?	-2.6%	-4.5%
CCOC(=O)c1oc2ccccc2c1CSc1nnnn1-c1ccc(OC)cc1	?	15.8µM*	-1.7%	-0.5%
COc1ccc(C(=O)Cn2c(N3CCOCC3)nc3c2c(=O)n(C)c(=O)n3C)cc1	0.8%	-6.5%	-0.5%	1.0%
CC(C)OC(=O)CSc1nc2cccnc2n1C1CCCCC1	?	15.8µM*	4.1%	-5.1%
CCCCCc1cc(O)c2c(C)cc(=O)oc2c1	?	3.16µM*	0.5%	-4.2%
SMILES	TSHR ag	HEK293 cAMP cs	Caspase-7 inhib	Caspase-1 inhib
O=P(CCNCc1ccco1)(c1ccccc1)c1ccccc1	?	?	-1.7%	0.8%
CC(=O)OC[C@H]1O[C@@H](O/N=C(\C)CCC(=O)OC[C@@H]2O[C@H](C#Cc3ccccc3)C=C[C@@H]2Oc2ccc(C)cc2)[C@H](OC(C)=O)[C@@H](OC(C)=O)[C@H]1OC(C)=O	-5.9%[11.4 µM]	1.8%[11.4 µM]	-2.6%[11.5 µM]	-2.7%[11.5 µM]
COC(=O)N1CCC[C@@]2(CCN(C(c3ccccc3)c3ccccc3)C2)C1	?	7.94µM*	-1.2%	-6.5%
COc1ccc(C)cc1NC(=O)CSc1nnc(-c2cc3cccc(OC)c3o2)n1N	?	15.8µM*	4.7%	1.3%
CCNc1oc(COc2cccc(C)c2)nc1C#N	?	?	2.6%	-0.1%
COc1cc(Cl)c(C)cc1NC(=O)CSc1nc2ccccc2o1	?	?	-5.0%	-0.8%
COc1cccc([C@H]2Oc3ccc(OC)cc3/C(=N\O[C@@H]3O[C@H](COC(C)=O)[C@H](OC(C)=O)[C@H](OC(C)=O)[C@H]3OC(C)=O)[C@@H]2O)c1	4.2%[11.4 µM]	0.1%[11.4 µM]	-1.2%[11.5 µM]	0.9%[11.5 µM]
